The text below walks through data of PubChem BioAssay (EPA / NIEHS).

Read-out in test [1]: TIMP metallopeptidase inhibitor 1 (TIMP1), TIMP1 (gene 7076)
Put plainly: BSK_hDFCGF_TIMP1: BioMAP Diversity Plus: hDFCGF Assay for TIMP metallopeptidase inhibitor 1 (TIMP1) Biomarker Activity (AID 2283062). Conditions: primary human foreskin fibroblasts; actives raise or lower the signal. In outline:
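Bidirectional curve fitting against DMSO baseline yielded this endpoint, based on ELISA detection of TIMP-1 in primary human foreskin fibroblasts exposed to compound for 24 h.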

Read-out in test [2]: Monokine induced gamma interferon (MIG), CXCL9 (gene 4283)
Put plainly: BSK_hDFCGF_MIG: BioMAP Diversity Plus: hDFCGF Assay for Monokine induced gamma interferon (MIG) Biomarker Activity (AID 2283063). The conditions noted are these: primary human foreskin fibroblasts; actives raise or lower the signal. The gist of the method:
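Endpoint derived by bidirectional fitting relative to DMSO; MIG quantified via ELISA in primary human foreskin fibroblasts harvested 24 h after dosing.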

Read-out in test [3]: Matrix Metallopeptidase 1 (MMP1), MMP1 (gene 4312)
Put plainly: BSK_hDFCGF_MMP1: BioMAP Diversity Plus: hDFCGF Assay for Matrix Metallopeptidase 1 (MMP1) Biomarker Activity (AID 2283064). Conditions: primary human foreskin fibroblasts; actives raise or lower the signal. The gist of the method:
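Primary human foreskin fibroblasts in the hDFCGF system were dosed with test chemical, and MMP1 was measured by ELISA 24 h later. Values come from bidirectional curve fitting against the DMSO baseline.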

Read-out in test [4]: Vascular cell adhesion molecule 1 (VCAM1), VCAM1 (gene 7412)
The experiment in a line: BSK_hDFCGF_VCAM1: BioMAP Diversity Plus: hDFCGF Assay for Vascular cell adhesion molecule 1 (VCAM1) Biomarker Activity (AID 2283065).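 As to AC50: VCAM-1 protein level quantified by ELISA after 24 h chemical exposure.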 Conditions: primary human foreskin fibroblasts; actives raise or lower the signal. In outline: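 Measured after 24 h chemical treatment of primary human skin fibroblasts, VCAM-1 was detected by ELISA and concentration-response analysed in both directions versus DMSO vehicle.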

Read-out in test [5]: Plasminogen activator inhibitor-1 (PAI1), SERPINE1 (gene 5054)
The experiment in a line: BSK_hDFCGF_PAI1: BioMAP Diversity Plus: hDFCGF Assay for Plasminogen activator inhibitor-1 (PAI1) Biomarker Activity (AID 2283066). Conditions: primary human foreskin fibroblasts; actives raise or lower the signal. In outline: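 Primary dermal fibroblasts (human foreskin), hDFCGF system; compound 24 h; PAI-1 by ELISA; bidirectional fit vs DMSO control.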

Read-out in test [6]: Intercellular Adhesion Molecule 1 (ICAM1), ICAM1 (gene 3383)
Put plainly: BSK_KF3CT_ICAM1: BioMAP Diversity Plus: KF3CT Assay for Intercellular Adhesion Molecule 1 (ICAM1) Biomarker Activity (AID 2283067). Conditions: primary human keratinocytes with fibroblasts; actives raise or lower the signal. In outline:
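Bidirectional curve fitting against a DMSO baseline was applied to ICAM-1 ELISA signal from primary human skin co-cultures harvested 24 h after treatment, with SRB staining of parallel wells for overt cytotoxicity.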

Read-out in test [7]: Interferon-gamma inducible Protein 10 (IP10), CXCL10 (gene 3627)
The experiment in a line: BSK_KF3CT_IP10: BioMAP Diversity Plus: KF3CT Assay for Interferon-gamma inducible Protein 10 (IP10) Biomarker Activity (AID 2283068). The conditions noted are these: primary human keratinocytes with fibroblasts; actives raise or lower the signal. In outline: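 ELISA read-out of IP-10 after 24 h chemical dosing of human skin primary co-culture (keratinocytes, foreskin fibroblasts). Gain or loss of signal relative to DMSO, bidirectional curve fit.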

A short description of test [8]: BSK_KF3CT_SRB: Viability Assessment in the BioMAP Diversity Plus: KF3CT Assay (AID 2283069).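 Also: total protein by sulforhodamine B staining as a cytotoxicity measure; read 24 h after compound addition.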 The conditions noted are these: primary human keratinocytes with fibroblasts. The gist of the method: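 Human primary keratinocyte plus foreskin fibroblast co-culture exposed to chemicals for 24 h. Total protein measured by 0.1% sulforhodamine B staining after 10% TCA fixation, read at 560 nm; bidirectional fitting versus DMSO baseline.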

Read-out in test [9]: Interleukin-1 alpha (IL1a), IL1A (gene 3552)
Put plainly: BSK_KF3CT_IL1a: BioMAP Diversity Plus: KF3CT Assay for Interleukin-1 alpha (IL1a) Biomarker Activity (AID 2283070). Conditions: primary human keratinocytes with fibroblasts; actives raise or lower the signal. In outline:
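Human keratinocyte plus foreskin fibroblast primary co-culture, sampled 24 h after chemical dosing. IL-1a measured by ELISA; responses fitted bidirectionally against DMSO baseline (negative control), so gain or loss of signal both count.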

Read-out in test [10]: TIMP metallopeptidase inhibitor 2 (TIMP2), TIMP2 (gene 7077)
The experiment in a line: BSK_KF3CT_TIMP2: BioMAP Diversity Plus: KF3CT Assay for TIMP metallopeptidase inhibitor 2 (TIMP2) Biomarker Activity (AID 2283071). The conditions noted are these: primary human keratinocytes with fibroblasts; actives raise or lower the signal. The gist of the method: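 Cells: human keratinocytes co-cultured with foreskin fibroblasts. Treat with chemical, 24 h. Measure TIMP-2 by ELISA; fit curves bidirectionally vs DMSO baseline.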

Read-out in test [11]: Transforming growth factor beta 1 (TGFb1), TGFB1 (gene 7040)
Put plainly: BSK_KF3CT_TGFb1: BioMAP Diversity Plus: KF3CT Assay for Transforming growth factor beta 1 (TGFb1) Biomarker Activity (AID 2283072). Conditions: primary human keratinocytes with fibroblasts; actives raise or lower the signal. In outline: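 Primary human skin cells (keratinocytes, foreskin fibroblasts) were co-cultured, exposed to test chemical and sampled at 24 h. TGF-b1 levels were measured by ELISA and fitted bidirectionally relative to DMSO.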

Read-out in test [12]: C-C motif chemokine 2 (Homo sapiens) (UniProt P13500)
The experiment in a line: BSK_KF3CT_MCP1: BioMAP Diversity Plus: KF3CT Assay for Monocyte Chemoattractant Protein 1 (MCP1/CCL2) Biomarker Activity (AID 2283073). The conditions noted are these: primary human keratinocytes with fibroblasts; actives raise or lower the signal. In outline:
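Biomarker MCP-1 is measured by ELISA in primary human keratinocytes co-cultured with foreskin fibroblasts, 24 h after chemical treatment; DMSO serves as the negative control and activity baseline.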

Read-out in test [13]: Matrix Metallopeptidase 9 (MMP9), MMP9 (gene 4318)
The experiment in a line: BSK_KF3CT_MMP9: BioMAP Diversity Plus: KF3CT Assay for Matrix Metallopeptidase 9 (MMP9) Biomarker Activity (AID 2283074).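 As to AC50: MMP9 protein level quantified by ELISA in the co-culture.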 Conditions: primary human keratinocytes with fibroblasts; actives raise or lower the signal. The gist of the method:
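Keratinocyte plus foreskin fibroblast human primary skin co-culture was dosed with chemical and MMP-9 was quantified by ELISA 24 h later. Bidirectional curve fitting used DMSO as negative control and activity baseline.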

Read-out in test [14]: urokinase plasminogen activator (uPA), PLAU (gene 5328)
The experiment in a line: BSK_KF3CT_uPA: BioMAP Diversity Plus: KF3CT Assay for urokinase plasminogen activator (uPA) Biomarker Activity (AID 2283075). Conditions: primary human keratinocytes with fibroblasts; actives raise or lower the signal. The gist of the method:
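Human keratinocyte plus foreskin fibroblast primary co-culture exposed to chemical for 24 h. uPA levels were quantified by ELISA, and activity was fitted bidirectionally against a DMSO negative-control baseline.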

Read-out in test [15]: CD40, CD40 (gene 958)
The experiment in a line: BSK_LPS_CD40: BioMAP Diversity Plus: LPS Assay for CD40 Biomarker Activity (AID 2283076). The conditions noted are these: primary human HUVEC with PBMC; actives raise or lower the signal. The gist of the method: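 Using a multiplexed primary human co-culture (umbilical vein endothelium plus PBMC), CD40 was read by ELISA 24 h after dosing, with cytotoxicity tracked by sulforhodamine B staining of parallel cultures and activity fitted bidirectionally versus DMSO.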

Read-out in test [16]: E-selectin (Homo sapiens) (UniProt P16581)
The experiment in a line: BSK_LPS_Eselectin: BioMAP Diversity Plus: LPS Assay for Eselectin Biomarker Activity (AID 2283077). The conditions noted are these: primary human HUVEC with PBMC; actives raise or lower the signal. In outline:
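Dose chemical onto LPS-driven HUVEC/PBMC co-culture; after 24 h, run ELISA for E-selectin; fit up- and down-going responses relative to DMSO control.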

Read-out in test [17]: Interleukin-8 (IL8), CXCL8 (gene 3576)
The experiment in a line: BSK_LPS_IL8: BioMAP Diversity Plus: LPS Assay for Interleukin-8 (IL8) Biomarker Activity (AID 2283078). Conditions: primary human HUVEC with PBMC; actives raise or lower the signal. The gist of the method:
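In this LPS system, chemical-treated human umbilical vein endothelium/PBMC co-cultures were harvested at 24 h for IL-8 ELISA.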

A short description of test [18]: BSK_LPS_SRB: Viability Assessment in the BioMAP Diversity Plus: LPS Assay (AID 2283079).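 Also: total protein by sulforhodamine B absorbance as a cytotoxicity measure; measured one day after compound addition.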 Conditions: primary human HUVEC with PBMC. The gist of the method:
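Cytotoxicity endpoint in human endothelial–PBMC co-culture: 24 h exposure, then SRB (0.1%) staining, 560 nm read.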

Read-out in test [19]: Interleukin-1 alpha (IL1a), IL1A (gene 3552)
The experiment in a line: BSK_LPS_IL1a: BioMAP Diversity Plus: LPS Assay for Interleukin-1 alpha (IL1a) Biomarker Activity (AID 2283080). Conditions: primary human HUVEC with PBMC; actives raise or lower the signal. In outline:
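Primary human HUVEC and PBMC co-culture stimulated with LPS is dosed and harvested at 24 h. Both increases and decreases in ELISA-measured IL-1a are scored relative to DMSO.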

Read-out in test [20]: Monocyte Chemoattractant Protein-1 (MCP1), CCL2 (gene 6347)
The experiment in a line: BSK_LPS_MCP1: BioMAP Diversity Plus: LPS Assay for Monocyte Chemoattractant Protein-1 (MCP1) Biomarker Activity (AID 2283081).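 As to AC50: secreted MCP-1 protein quantified by ELISA in culture supernatant.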 Conditions: primary human HUVEC with PBMC; actives raise or lower the signal. The gist of the method: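 Values derive from bidirectional fitting against DMSO of ELISA-measured MCP-1 in a human primary endothelial and mononuclear cell co-culture, 24 h after chemical addition under LPS activation.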

Activity calls are given as the source filed them. The calls were made as follows: active = hit-call score of the fitted dose curve at least 0.9, where 1 is the maximum; inactive = score below 0.9.

Sequence of E-selectin (Homo sapiens) (P16581 whole entry, looked up): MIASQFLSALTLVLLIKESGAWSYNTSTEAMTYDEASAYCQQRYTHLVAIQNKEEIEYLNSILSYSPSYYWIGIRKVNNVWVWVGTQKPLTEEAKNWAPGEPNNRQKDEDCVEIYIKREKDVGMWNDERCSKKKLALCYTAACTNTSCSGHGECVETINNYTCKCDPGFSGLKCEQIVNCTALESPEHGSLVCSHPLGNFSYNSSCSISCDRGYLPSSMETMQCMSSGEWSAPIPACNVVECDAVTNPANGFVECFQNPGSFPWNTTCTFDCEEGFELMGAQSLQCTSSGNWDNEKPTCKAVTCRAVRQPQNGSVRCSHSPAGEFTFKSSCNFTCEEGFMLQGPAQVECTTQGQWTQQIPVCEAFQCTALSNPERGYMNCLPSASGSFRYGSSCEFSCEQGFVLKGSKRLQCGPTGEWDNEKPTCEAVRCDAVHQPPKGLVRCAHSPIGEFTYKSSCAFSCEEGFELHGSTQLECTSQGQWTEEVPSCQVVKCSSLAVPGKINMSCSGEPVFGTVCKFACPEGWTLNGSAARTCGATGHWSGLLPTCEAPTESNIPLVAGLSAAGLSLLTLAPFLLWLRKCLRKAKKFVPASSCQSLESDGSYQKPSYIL

As for `CN(C)[C@@H]1C(=O)C(C(N)=O)=C(O)[C@@]2(O)C(=O)C3=C(O)c4c(O)cccc4[C@@](C)(O)[C@H]3C[C@@H]12`, the result in [1], in [2], in test [3], in test [4], in test [5] and in test [6] was inactive. For the same compound, the result in [7], in test [8], in test [9], in [10], in test [11] and in test [12] was inactive. Besides, the result in test [13], in test [14], in [15], in test [16], in test [17] and in test [18] was inactive. For the same compound, the result in test [19] and in [20] was inactive.

The AC50 is the concentration at which the activity in the assay is half-maximal. Turning to `O=[N+]([O-])C(Br)(CO)CO`, the AC50 is 32.9 µM (active) in [1]; 30.2 µM (active) in test [2]; 32.3 µM (active) in test [3]; 26.7 µM (active) in [4]; 26.8 µM (active) in test [5]; 35.8 µM (active) in [6]. For the same compound, the AC50 was 34.9 µM (active) in test [7]; 33.2 µM (active) in test [8]; 32.5 µM (active) in test [9]; 28.5 µM (active) in [10]; 32 µM (active) in test [11]; 34.4 µM (active) in test [13]. In addition, the AC50 in test [14] was 36.8 µM (active); in [15] it was 29 µM (active); in test [16], 32.8 µM (active); in test [17], 34.2 µM (active); in test [18], 29.6 µM (active); in test [19] it was 34 µM (active). Also, the half-maximal activity concentration (AC50) in test [20] is 25.9 µM (active). In addition, the outcome in test [12] was inactive.

Turning to `Nc1ccc(N=Nc2ccccc2)cc1`, the result in test [1], in test [2], in test [3], in [5], in [6] and in [7] was inactive. The outcome in test [8], in test [9], in [10], in test [11], in test [12] and in [14] was inactive. Besides, the result in [15], in test [16], in test [17], in test [18], in test [19] and in test [20] was inactive. Moreover, the AC50 in [4] and in test [13] was 20 µM (active) in each case.
